# Screen size: about 1,400 compounds; about 560 (40%) were called active. The set was probably picked from earlier hits. The list shows a part of the results. Values without a mark were called inactive.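 The calls were made as follows: active = mean inhibition over duplicate tests at 10 µM above 50%; inactive = the rest.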
# Test: ASC/caspase-1 reporter retest in S. cerevisiae at one dose, specificity check for NALP1 project (AID 488857)
# Settings: S. cerevisiae ASC/Caspase-1, beta-galactosidase luminescence, 24 h; at 10 µM; hits give high values
row,SMILES,inhibition
1,COc1ccc(C)cc1NC(=O)c1ccc(OC(F)F)cc1,66.2% (active)
2,CC(C)(C)C(=O)NC1CCN(S(=O)(=O)c2ccc(C(F)(F)F)cc2)CC1,23.1%
3,O=C(Nc1ccon1)c1cc2ccccc2oc1=O,30.9%
4,Cc1ccc(CN2CCN(/N=C/c3cccs3)CC2)cc1,28.2%
5,CCc1cccc2c(C(=O)COC(=O)c3ccccc3)c[nH]c12,43.6%
6,O=C(/C=C/c1ccc(F)cc1)NCCc1ccc2c(c1)OCCO2,61.6% (active)
7,COc1cc(NC(C)CCCN)c2ncccc2c1Oc1ccccc1 (stereo not drawn),29.6%
8,CC(C)COC(=O)Nc1nnc(SCc2ccccc2F)s1,47.1%
9,O=C(Nc1ccc2nc3n(c(=O)c2c1)CCCC3)c1cc([N+](=O)[O-])ccc1F,79.8% (active)
10,CC1=CC(=O)C=C(C)C1=NOS(=O)(=O)c1ccccc1,69.7% (active)
11,O=C(N/N=C/c1ccncc1)c1cc2ccccc2o1,41.4%
12,CCSc1nnc(NC(=O)c2ccc(C)o2)s1,59.5% (active)
13,COc1ccc(N2C(=O)C3[C@@H](C2=O)C2(Cl)C(Cl)=C(Cl)C3(Cl)C2(OC)OC)cc1 (stereo partly drawn),50.2% (active)
14,CSC1=N/C(=C\c2cccnc2)C(=O)N1c1ccccc1,37.9%
15,COc1ccccc1C(=O)Nc1ccc(OCc2nnc3c4ccccc4c(C)nn23)cc1,45.4%
16,Cc1ccc(C(=O)Oc2ccc3c(c2)ncn3C)cc1,61.9% (active)
17,O=C(O)c1ccc(S(=O)(=O)/N=C2\C=C(Nc3ccccc3F)C(=O)c3ccccc32)cc1,100% (active)
18,CCN(c1ccccc1)S(=O)(=O)c1cc(NC(=O)Nc2ccccc2C#N)ccc1Cl,30.4%
19,Cc1ccc(N2C(=N)/C(=C3/Nc4ccccc4S3)C(c3ccccc3)C2=O)cc1 (stereo not drawn),38.5%
20,COc1cccc(CNC(=O)CSc2ccc(-c3ccncc3)nn2)c1,27.2%
21,COc1ccc2c(c1)NC(=O)CC(c1ccccc1)=N2,43.8%
22,Cc1ccc(/C(N)=N/OC(=O)c2cccs2)cc1,69.2% (active)
23,CCOc1ccccc1NC(=O)/C=C/C(N)=O,59.4% (active)

row,SMILES,inhibition
1,C#CCCCCCCC#CCN(C)C,33.6%
2,CCOc1ccccc1C1CC(=O)NC(SCC(=O)Nc2nccs2)=C1C#N (stereo not drawn),10.7%
3,O=C(Nc1ccc(Cl)c(Cl)c1)c1ccncc1,44.9%
4,CCOc1ccccc1C(=O)OCC(=O)Nc1ccc(N2CCCCC2)cc1,67.3% (active)
5,CCCCOc1ccccc1NC(=O)c1ccco1,46.5%
6,COc1ccc2c(c1)O/C(=C\c1sccc1C)C2=O,66.5% (active)
7,COc1ccc2c(c1)C1=NN(/C(C)=C/C(C)=O)C(c3cccc(F)c3)C1CC2 (stereo not drawn),47.5%
8,C=C(C)C(=O)Nc1cccc(C(C)=O)c1,38.2%
9,CCOC(=O)c1cnc2ccccc2c1Nc1cc(C(=O)O)ccc1C,28.2%
10,CCCCSc1nnc(CCNC(=O)OC(C)(C)C)o1,47.8%
11,CCOC(=O)c1c(C)[nH]c(C(=O)COC(=O)c2oc3ccccc3c2C)c1C,31.9%
12,O=C(Cc1ccc([N+](=O)[O-])cc1)c1ccc(O)cc1O,49.1%
13,COc1ccc(C2SCC(=O)N2CCCN(C)C)cc1 (stereo not drawn),39.6%
14,O=C(O)C1CCN(C(=O)c2csc(-c3ccc4c(c3)CCO4)n2)CC1,38.6%
15,CCN1CCN(c2cc3c(cc2F)c(=O)c(C(=O)O)cn3C2CC2)CC1,36.3%
16,O=C(NCCCN1CCc2ccccc2C1)Nc1ccc(Br)cc1,43.3%
17,Cc1cc(N/N=C/c2ccccc2)nc(NCc2ccccc2)n1,68.2% (active)
18,COC(=O)C1=C(C)NC(C)=C(C(=O)OC)C1c1ccc(OC(=O)c2oc3ccccc3c2C)c(OC)c1,25.6%
19,O=C(c1nnsc1S(=O)c1ccc(Cl)cc1)N1CCOCC1 (stereo not drawn),71.7% (active)
20,Cc1sc2nc(SCC(=O)NCc3ccco3)n(Cc3ccccc3)c(=O)c2c1C,23.5%
21,CCCc1nn(C)c(C(=O)Nc2cccc(C)c2)c1Cl,65.5% (active)
22,COc1ccc(/C=N/N2CCOCC2)cc1COc1ccc(Cl)cc1,61% (active)
23,CNC(=O)c1ccsc1NC(=O)c1sc2ccccc2c1Cl,58.8% (active)

row,SMILES,inhibition
1,COc1ccc(/C=N\NC(=O)c2cc(OCC(F)(F)F)ccc2OCC(F)(F)F)cc1,27.6%
2,O=C(O)CC1NC(=S)N(c2ccccc2)C1=O (stereo not drawn),31.6%
3,COCCCNCCOc1cc(C(C)C)ccc1C,30.4%
4,CCOP(=O)(C1=C(O)C(=O)C(C(C)(C)C)=CC1=O)c1ccccc1 (stereo not drawn),38.8%
5,CCOC(=O)c1ccc(N2C(=O)C=CC2=O)cc1,82.3% (active)
6,O=C1c2cccc(O)c2C(=O)c2c(O)cccc21,59.5% (active)
7,CC/C(=N\NC(=O)c1ccccc1Cl)c1ccc(Br)s1,38.1%
8,CCC(=O)N1CCc2cc(S(=O)(=O)N3CCc4ccccc43)ccc21,37%
9,COc1ccc(C(=O)C2CCCN(C(=O)Cn3nc(C)cc3C)C2)cc1F (stereo not drawn),46.8%
10,O=C(Nc1ccccc1)N1CCc2ccccc2C1,71.7% (active)
11,CCOC(=O)c1c(C)[nH]c(N=Nc2cccc(C)c2)c1C,46.2%
12,Cc1ccc(CC(=O)Nc2ccccc2-c2ccccc2)cc1C,34.3%
13,O=C1Cc2ccccc2C(=O)N1OCc1ccc(Cl)cc1Cl,29.5%
14,Cc1ccc(-c2csc3ncnc(Oc4cccc5ccc(C)nc45)c23)cc1,63% (active)
15,CC(C)(C)c1nnc(N/N=C/c2cc(Br)ccc2O)n(N)c1=O,86.8% (active)
16,CC[N+]1(CC)CC2=Cc3c(ccc4ccccc34)CC2C1 (stereo not drawn),35.5%
17,COc1cccc(C(=O)N2CCCC(c3nc(-c4cccs4)no3)C2)c1 (stereo not drawn),22.3%
18,COCCCN(CCCN)Cc1ccco1,74.1% (active)
19,COc1ccccc1C(C[N+](=O)[O-])c1c(N)n(C)c(=O)n(C)c1=O (stereo not drawn),99.8% (active)
20,O=C1C2C(C(=O)N1/N=C/c1cc(Br)cc([N+](=O)[O-])c1O)C1C=CC2C12CC2 (stereo not drawn),66.2% (active)
21,Cc1ccc(NC(=O)N(C2CCCCC2)C(C)c2cccnc2)cc1C (stereo not drawn),48.4%
22,CCN(CC)CCN1C(=O)c2ccccc2NC1c1ccc(N(C)C)cc1 (stereo not drawn),31.9%

# — PubChem BioAssay AID488857 (Sanford-Burnham Center for Chemical Genomics, 2010)
